In the supplement of paper PMC10981050:
“And” between values parts separate entries of the source, which are not always exact repeats. Equal values may be shown once. Where a name gives a salt, the structure may show the parent alone.

Columns and labels:
Assay in all cases: cell viability relative to vehicle control; higher = less cytotoxic
Settings in all cases: 10 µM
K562 = system: K562
Procedure, shortened: (§1)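 Mutant clones made by CRISPR editing and their isogenic wild-type counterparts, from four leukaemia lines, were exposed to a single 10 µM dose of each library compound for 48 h. The supernatant was then removed and CellTiter-Glo luminescence was read. Viability was reported as percent of the on-plate vehicle control.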

MARIMO = system: MARIMO
Procedure, shortened: as §1

MOLM14 = system: MOLM14
Procedure, shortened: as §1

OCI-AML2 = system: OCI-AML2
Procedure, shortened: as §1

Structure (SMILES)	cell viability (K562; SRSF2 genotype: SRSF2 P95H/wt)	cell viability (K562; SRSF2 genotype: SRSF2 wt/wt) [%]	cell viability (MARIMO; SRSF2 genotype: SRSF2 P95H/wt) [%]	cell viability (MARIMO; SRSF2 genotype: SRSF2 wt/wt) [%]	cell viability (MOLM14; SRSF2 genotype: SRSF2 P95H/wt) [%]	cell viability (MOLM14; SRSF2 genotype: SRSF2 wt/wt) [%]	cell viability (OCI-AML2; SRSF2 genotype: P95H/wt) [%]	cell viability (OCI-AML2; SRSF2 genotype: wt/wt) [%]
COc1ccnc2[nH]cc(C(=O)C(=O)N3CCN(C(=O)c4ccccc4)C[C@H]3C)c12	93.7% and 90.7%	84.5	90	99.2	95.6	90.3	82.2	86.4
C/C=C(/C)C(=O)O[C@H]1[C@@H](OC(C)=O)c2c(ccc3ccc(=O)oc23)OC1(C)C [(+)-Praeruptorin A]	92.3% and 98.4%	90.2	84.5	93.9	82.8	93.3	90.3	104
C[C@@H](c1ncncc1F)[C@](O)(Cn1cncn1)c1ccc(F)cc1F [Voriconazole]	102% and 99.5%	99	107	106	99.5	101	104	108
O=C(Nc1ccc(S(=O)(=O)Nc2ccccc2Cl)c(Cl)c1)c1ccccn1	98.1% and 99%	99.7	95.6	101	97.6	98.3	103	104
O=C1NC(=O)C(c2cnc3ccccn23)=C1c1cn2c3c(cc(F)cc13)CN(C(=O)N1CCCCC1)CC2	56.1% and 43.4%	71.5	94.4	103	86.8	79.5	118	119
O=C1C(=Cc2ccncc2)CCCC1=Cc1ccncc1	7.78% and 5.31%	20.5	1.92	0.58	2.47	0.31	0.15	0.12
COc1nc(OCc2cccc(-c3ccccc3)c2C)ccc1CNCCNC(C)=O [BMS202 (PD-1/PD-L1 inhibitor 2)]	10.8% and 26.5%	32.6	60.9	59	41.6	31.9	53.5	51.3
COc1cccc(C=NCCN=Cc2cccc(OC)c2[O-])c1[O-].[Cl-].[Mn+3]	100% and 97%	97.3	92	104	92.2	104	89.2	101
CNc1nc(Nc2cn(C(C)(C)C#N)nc2C)ncc1C(F)(F)F	101% and 102%	103	101	108	98.8	101	102	105
NC(=O)c1cccc2cn(-c3ccc([C@@H]4CCCNC4)cc3)nc12 [MK-4827(Niraparib) tosylate]	103% and 99.2%	87.5	48.4	64.4	21.4	7.47	41.8	47.3
O=c1c(-n2ccnn2)c[nH]n1-c1cc(N2CCOCC2)ncn1 [Molidustat(BAY 85-3934)]	96.1% and 100%	90.2	81.8	98.1	87.9	93.6	85.2	87.9
CN(C)C/C=C/C(=O)Nc1cc2c(Nc3ccc(F)c(Cl)c3)ncnc2cc1O[C@H]1CCOC1 [Afatinib (BIBW2992)]	8.97% and 5.94%	6.24	1.96	1.37	0.03	0.04	0.06	0.13
COc1ccc(Cn2c3ncnc4c(ncn4Cc4ccc(OC)cc4)c-3nc2=O)cc1	1.11% and 1.3%	0.98	4.49	17.2	9.44	2.32	4.12	5.63
Cc1cc(NC(=O)c2cccc(NC(=O)/C=C/CN(C)C)c2)ccc1Nc1nccc(-c2cccnc2)n1	59.8% and 60.8%	65.5	53.1	50.7	6.36	6.17	17.2	26.6
N[C@@H](Cc1cc(I)c(Oc2cc(I)c(O)c(I)c2)c(I)c1)C(=O)O [L-Thyroxine]	87.7% and 96.4%	101	106	114	98.8	106	102	114
O=C1C[C@@H](c2ccccc2)Oc2cc(O)cc(O)c21 [Pinocembrin]	91.6% and 92.5%	95.4	96.4	99.8	109	112	95.1	87.8
N#CC(=C(/N)Sc1ccccc1N)/C(C#N)=C(\N)Sc1ccccc1N	70.5% and 77.5%	72.7	38.2	37.1	54.9	57.2	48.9	48.1
CO/N=C(\C(=O)N[C@@H]1C(=O)N2C(C(=O)O)=C(CSc3nc(C)c(CC(=O)O)s3)CS[C@H]12)c1csc(N)n1 [Cefodizime Sodium]	96% and 90.5%	103	100	112	97.1	104	99.6	107
CC(C)CN(CC(=O)N1CCN(CC(OCc2ccc3ccccc3c2)c2ccc(Cl)cc2Cl)CC1)CC(C)C (stereo not drawn)	73.4% and 83%	79.2	54.3	43.2	56.2	71	36	41.8
CNC(=O)c1cc(Oc2ccc(NC(=O)Nc3ccc(Cl)c(C(F)(F)F)c3)c(F)c2)ccn1 [Regorafenib (BAY 73-4506)]	17.6% and 21.9%	14.9	29.2	28	16.6	13.1	23.1	22.8
Cc1cccc(CN2CCN(C(c3ccccc3)c3ccc(Cl)cc3)CC2)c1 (stereo not drawn) [Meclizine dihydrochloride]	87.7% and 94.2%	91.5	92.2	105	86.2	91.2	86.4	83.2
